From PubChem BioAssay AID1159580 (chemical genetic matrix, 2015)
Out of some 5,500 compounds screened, about 2,000 (36%) were called active. Roughly 18% stayed inconclusive and do not appear here. No stated cut-off is given here; in the data, active means normalized growth mostly below about 0.91 (no sharp cut-off); inconclusive means no clear call, values can overlap the other calls; inactive means mostly above about 0.92. The list shows a part of the results.

Assay: chemical genetic growth profiling, strain panel (AID 1159580);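 further: tested at 20 µM; growth read once vehicle control cultures reached saturation at 30 °C; 1 = growth at the plate median or of vehicle wells; lower values mean less growth of the strain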
Settings: growth OD

Measured: normalized growth

COc1ccccc1N=C(N)SCc1ccccc1
inactive: S. cerevisiae deletion strains, locus YAL013W, strain DEP1, active compounds read low 1.01 | S. cerevisiae deletion strains, locus YBR229C, strain ROT2, active compounds read low 1.01 | S. cerevisiae deletion strains, locus YCL061C, strain MRC1, active compounds read low 1.01 | S. cerevisiae deletion strains, locus YDL101C, strain DUN1, active compounds read low 1 | S. cerevisiae deletion strains, locus YDR150W, strain NUM1, active compounds read low 0.923 | S. cerevisiae deletion strains, locus YEL061C, strain CIN8, active compounds read low 1 | S. cerevisiae deletion strains, locus YGR078C, strain PAC10, active compounds read low 1.01 | S. cerevisiae deletion strains, locus YHR030C, strain SLT2, active compounds read low 1.03 | S. cerevisiae deletion strains, locus YHR087W, strain rtc3, active compounds read low 1.01 | S. cerevisiae deletion strains, locus YJL187C, strain SWE1, active compounds read low 1.01 | S. cerevisiae deletion strains, locus YJR043C, strain POL32, active compounds read low 1.01 | S. cerevisiae deletion strains, locus YJR075W, strain HOC1, active compounds read low 1.01 | S. cerevisiae deletion strains, locus YKL190W, strain CNB1, active compounds read low 1.01 | S. cerevisiae deletion strains, locus YLR039C, strain RIC1, active compounds read low 1.02 | S. cerevisiae deletion strains, locus YLR058C, strain SHM2 (second series), active compounds read low 1.01 | S. cerevisiae deletion strains, locus YLR085C, strain ARP6, active compounds read low 1.03 | S. cerevisiae deletion strains, locus YLR262C, strain YPT6, active compounds read low 0.999 | S. cerevisiae deletion strains, locus YML094W, strain GIM5, active compounds read low 0.988 | S. cerevisiae deletion strains, locus YMR219W, strain ESC1, active compounds read low 1.01 | S. cerevisiae deletion strains, locus YMR263W, strain SAP30, active compounds read low 1.01 | S. cerevisiae deletion strains, locus YMR307W, strain GAS1, active compounds read low 1.06 | S. cerevisiae deletion strains, locus YNL128W, strain TEP1, active compounds read low 1.01 | S. cerevisiae deletion strains, locus YNL153C, strain GIM3, active compounds read low 1 | S. cerevisiae deletion strains, locus YNL298W, strain CLA4 (second series), active compounds read low 0.998 | S. cerevisiae deletion strains, locus YNL322C, strain KRE1, active compounds read low 1.01 | S. cerevisiae deletion strains, locus YNR030W, strain Alg12, active compounds read low 1.02 | S. cerevisiae deletion strains, locus YPL055C, strain LGE1, active compounds read low 0.928 | S. cerevisiae deletion strains, locus YPL241C, strain CIN2, active compounds read low 0.994 | S. cerevisiae deletion strains, locus YPR135W, strain CTF4, active compounds read low 0.962 | S. cerevisiae strains, strain wild type, active compounds read low 1.01
